Activity calls are given as the source filed them. Unless noted, the rule behind the calls is not given here.

Test [1] can be described thus: HepG2 liver cancer cell viability effects, profiling panel, resazurin fluorescence, 24 h, PK04 Diversity Set (AID 1172). The following applies: higher = more signal.
Test [2] is described as follows: basal S. cerevisiae growth modulation, no modifier, primary screen, OD600, strain BY4716, 24 h, basal condition (AID 1173). The following applies: OD600, 24 h, higher = more signal, called active from +8 up or from −8 down.
The nature of test [3]: MM1S myeloma cell viability, profiling panel, resazurin fluorescence, basal, 24 h, PK04 Diversity Set (AID 1174).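 Note: MM1S multiple myeloma cell line.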 The following applies: higher = more signal, called active from +8 up or from −8 down. On the technique in general: The colour change of resazurin is a common sign of viable cells or microbes.
Test [4] addresses Dihydroorotate dehydrogenase (quinone), mitochondrial (Plasmodium falciparum (isolate 3D7)) (UniProt Q08210). Nature of the test: PfDHODH enzyme inhibitors, primary screen, biochemical, C-terminal His tag, absorbance 600 nm (AID 1175).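 Note: recombinant parasite enzyme with a five histidine tag at its C terminus.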 The following applies: DCIP absorbance 600 nm, higher = more signal, called active from +8 up or from −8 down.
Test [5] can be described thus: S. cerevisiae RM11-1a growth modifiers, primary screen, strain RM11-1a, OD600, basal, 24 h (AID 1177).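 Note: cultures grown under basal conditions with no added stressor.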 The following applies: OD600, 24 h, higher = more signal, called active from +8 up or from −8 down.
A short description of test [6]: E. coli acrAB mutant growth effects, primary screen, E. coli filamentation inducers, strain DRC39, OD650, 24 h (AID 1178).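 Note: growth measured as culture turbidity by optical density at 650 nm.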 To be noted: higher = more signal, called active from +8 up or from −8 down.
Test [7] can be described thus: E. coli acrAB mutant growth effects, primary screen, E. coli filamentation inducers, strain DRC39, OD650, 48 h (AID 1179).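 Note: screen aims at cell division blockers that make cells filament.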 To be noted: E. coli DRC39 delta-acrAB growth, higher = more signal, called active from +8 up or from −8 down.
The nature of test [8]: RPMI8226 myeloma cell viability, profiling panel, resazurin fluorescence, basal, 24 h, PK04 Diversity Set (AID 1180).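 Note: RPMI8826 multiple myeloma cell line at 5000 cells per well.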 The following applies: higher = more signal.
The target in test [9] is E3 ubiquitin-protein ligase XIAP (Homo sapiens) (UniProt P98170). The experiment in a line: XIAP binders, primary screen, biophysical, small-molecule microarray, fluorescence 635 nm (AID 1181).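 Note: score merges 667 nm emission and signal to noise over triplicate slides.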 To be noted: small-molecule microarray binding, higher = more signal.
Test [10] relates to XIP peptide (Xip251-270) binding. Nature of the test: small-molecule binders of XIP peptide, primary screen, biochemical, small-molecule microarray, fluorescence 635/667 nm, 0.1 µg/mL protein (AID 1182). To be noted: fluorescent protein binding, 635 nm, higher = more signal, called active from +8 up or from −8 down.
The next test relates to XIP peptide (Xip251-270). The experiment in a line: small-molecule binders of XIP peptide, primary screen, biochemical, small-molecule microarray, fluorescence 635/667 nm, 0.5 µg/mL protein (AID 1183). To be noted: small-molecule microarray binding, fluorescence 635 nm; higher = more signal.
The nature of test [11]: Plasmodium falciparum growth inhibition, primary screen, strain 3D7, DAPI fluorescence, 100 nL (AID 1184).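 Note: parasites grown inside human red blood cells in medium with human serum.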 The following applies: P. falciparum 3D7 growth, 3 d, higher = more signal.
In test [12] the target is Homeobox protein Hox-A13 (Mus musculus) (UniProt Q62424). Nature of the test: inhibitors of HoxA13-DNA binding, primary screen, biochemical, fluorescence polarization, labeled oligonucleotide (AID 1185). To be noted: 15 min, higher = more signal, called active from +8 up or from −8 down. A general note: Polarisation of emitted light reports the rotation of a fluorescent probe.

The nature of test [13]: inhibitors of hydroxyurea-induced Chk1 phosphorylation, primary screen, imaging, HeLa, phospho-Chk1 antibody, percent positive cells (AID 1186). To be noted: hydroxyurea-induced phospho-Chk1 immunofluorescence imaging, higher = more signal.
The nature of test [14]: inhibitors of hydroxyurea-induced Chk1 phosphorylation, primary screen, imaging, HeLa, phospho-Chk1 nuclear intensity (AID 1187). The following applies: hydroxyurea-induced phospho-Chk1 immunofluorescence imaging, higher = more signal.

Sequence of Homeobox protein Hox-A13 (Mus musculus) (Q62424 whole entry, looked up): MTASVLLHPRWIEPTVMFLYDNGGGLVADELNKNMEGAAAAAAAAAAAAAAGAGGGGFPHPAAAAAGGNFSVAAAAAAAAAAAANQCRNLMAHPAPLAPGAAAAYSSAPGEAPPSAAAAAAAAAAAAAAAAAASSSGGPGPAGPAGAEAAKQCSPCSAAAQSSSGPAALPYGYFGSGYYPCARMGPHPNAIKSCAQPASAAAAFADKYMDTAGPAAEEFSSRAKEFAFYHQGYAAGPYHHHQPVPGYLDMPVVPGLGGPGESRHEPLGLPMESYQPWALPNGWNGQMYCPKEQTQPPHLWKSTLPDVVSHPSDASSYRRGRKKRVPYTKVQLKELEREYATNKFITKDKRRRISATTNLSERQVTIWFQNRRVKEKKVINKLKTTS
Sequence of E3 ubiquitin-protein ligase XIAP (Homo sapiens) (P98170 whole entry, looked up): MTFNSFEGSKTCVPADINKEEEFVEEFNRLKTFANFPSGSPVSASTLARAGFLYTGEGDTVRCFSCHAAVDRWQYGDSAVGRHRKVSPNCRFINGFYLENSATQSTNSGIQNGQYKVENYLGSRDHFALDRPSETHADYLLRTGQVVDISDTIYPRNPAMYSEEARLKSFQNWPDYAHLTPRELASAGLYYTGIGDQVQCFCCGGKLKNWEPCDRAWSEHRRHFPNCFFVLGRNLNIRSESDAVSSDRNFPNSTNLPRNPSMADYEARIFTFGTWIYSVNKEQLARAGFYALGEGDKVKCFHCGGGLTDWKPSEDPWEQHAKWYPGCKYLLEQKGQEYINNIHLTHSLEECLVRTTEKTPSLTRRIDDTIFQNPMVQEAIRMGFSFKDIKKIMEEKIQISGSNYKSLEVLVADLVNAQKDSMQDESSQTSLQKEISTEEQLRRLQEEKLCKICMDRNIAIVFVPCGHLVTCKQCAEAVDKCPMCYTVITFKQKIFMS
Sequence of Dihydroorotate dehydrogenase (quinone), mitochondrial (Plasmodium falciparum (isolate 3D7)) (Q08210 whole entry, looked up): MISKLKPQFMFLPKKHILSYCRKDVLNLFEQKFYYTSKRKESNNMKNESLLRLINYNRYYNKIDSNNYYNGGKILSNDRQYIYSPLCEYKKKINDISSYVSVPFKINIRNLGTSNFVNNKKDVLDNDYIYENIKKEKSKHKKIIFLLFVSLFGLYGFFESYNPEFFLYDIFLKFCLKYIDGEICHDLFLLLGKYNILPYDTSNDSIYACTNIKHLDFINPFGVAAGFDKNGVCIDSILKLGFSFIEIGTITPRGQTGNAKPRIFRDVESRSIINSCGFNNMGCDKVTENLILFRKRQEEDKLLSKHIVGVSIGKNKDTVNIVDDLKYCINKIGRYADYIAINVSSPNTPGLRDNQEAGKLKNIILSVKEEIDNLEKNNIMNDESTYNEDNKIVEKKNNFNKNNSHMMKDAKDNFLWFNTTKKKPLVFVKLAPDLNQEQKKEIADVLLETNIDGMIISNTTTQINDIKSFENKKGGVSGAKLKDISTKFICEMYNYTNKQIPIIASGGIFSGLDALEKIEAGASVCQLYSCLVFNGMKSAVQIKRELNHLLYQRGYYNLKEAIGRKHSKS

In the case of `C[C@@H]1CC[C@H]2C(=O)N3[C@@H](CC[C@@H](C)[C@@H]3c3cccc(N4CCOCC4)c3)C(=O)N2[C@H]1c1cccc(Br)c1`, the z-score in [1] is 1.05; in test [2], -1.89 (inactive); in test [3], 0.328 (inactive); in test [5], -0.123 (inactive); in [6], 0.401 (inactive); in [7], 0.238 (inactive). In addition, the figures for the z-score in [8], in test [11] and in [12] were 1.37, 0.656 and -5.55 (inactive), respectively. The composite z-score was -0.0779 (inactive) in test [4], -0.111 in test [9], 0.806 (inactive) in [10] and 0.541 in the test on XIP peptide (Xip251-270).
As for `CCN1C(C)=C(C(=O)OC)[C@@H](c2ccccc2)N2C(=O)[C@](O)(C(=O)OC)[C@@H](c3ccccc3)C(C(=O)c3ccccc3)=C12`, the z-score was 2.22 in test [1]; -3.46 (inactive) in test [2]; 1.06 (inactive) in test [3]; -0.785 (inactive) in test [5]; 1.55 (inactive) in test [6]; 1.39 (inactive) in [7]. In addition, the z-score is 1.57 in [8], 0.245 in [11] and -4.23 (inactive) in test [12]. Also, the composite z-score in test [4] was 0.208 (inactive); in [9] it was -0.101; in [10] it was -0.176 (inactive); in the test on XIP peptide (Xip251-270), 0.283.
In the case of `CO[C@H]1COC(=O)CC=C[C@@H](C)COC(=O)[C@@H](C)NC(=O)CC=C[C@@H]1C`, the z-score in [1] is 0.931; in test [2], -2.02 (inactive); in test [3], 1.13 (inactive); in test [5], -4.97 (inactive); in test [6], 0.236 (inactive); in test [7], -1.28 (inactive). Moreover, the figures for the z-score in [8], in test [11] and in [12] were 0.181, -0.437 and 0.382 (inactive), respectively. Besides, the composite z-score was -0.0214 (inactive) in test [4], -0.216 in test [9], 0.89 (inactive) in test [10] and 0.405 in the test with XIP peptide (Xip251-270).
With `CO[C@H]1COC(=O)CC=C[C@H](C)[C@@H](OC)COC(=O)[C@H](Cc2ccccc2)NC(=O)CC=C[C@@H]1C`, the z-score in test [1] is 1.26; in test [2], -0.562 (inactive); in test [3] it was 1 (inactive); in test [5], 0.33 (inactive); in [6], 0.424 (inactive); in test [7] it was -1.39 (inactive). Also, the z-score in test [8] is 0.452; in [11] it was 0.0429; in [12] it was -0.426 (inactive). Besides, the composite z-score in test [4] was 1.09 (inactive); in test [9] it was -0.031; in test [10], -0.254 (inactive); with XIP peptide (Xip251-270), -0.42.
For `CSCC[C@@H]1NC(=O)CC=C[C@@H](C)COC(=O)[C@H](CCSC)NC(=O)CC=C[C@@H](C)COC1=O`, the z-score in test [1] is 0.413; in [2], -1.37 (inactive); in [3], 0.94 (inactive); in [5], -1.46 (inactive); in test [6], -0.251 (inactive); in [7], -0.407 (inactive). In addition, the values for the z-score in test [8], in test [11] and in test [12] were 0.613, -0.145 and 1.03 (inactive), respectively. In addition, the composite z-score in test [4] was 0.576 (inactive); in test [9], -0.243; in test [10], 0.223 (inactive); in the test on XIP peptide (Xip251-270), -0.467.
`CO[C@@H]1COC(=O)[C@H](C)NC(=O)CC=C[C@@H](C)[C@H](NS(=O)(=O)c2ccc(C)cc2)COC(=O)CC=C[C@@H]1C`: the z-score in [1] is 0.825; in test [2], -0.364 (inactive); in test [3] it was 0.507 (inactive); in test [5] it was 0.655 (inactive); in test [6], 0.798 (inactive); in [7] it was 0.547 (inactive). Further, the z-score in test [8] was 0.271; in test [11], 0.635; in [12], 0.769 (inactive). For the same molecule, the composite z-score in [4] is 0.605 (inactive); in [9], -0.0835; in [10] it was -0.44 (inactive); in the test with XIP peptide (Xip251-270) it was -0.507.
In the case of `C[C@@H]1NC(=O)CC=C[C@@H](C)[C@@H]2C=C[C@H](O)[C@@H](COC(=O)[C@H](C)NC(=O)CC=C[C@@H](C)[C@@H]3C=C[C@H](O)[C@@H](COC1=O)O3)O2`, the z-score in [1] was -0.0969; in test [2] it was -2.21 (inactive); in test [3], 0.668 (inactive); in test [5], -1.76 (inactive); in [6], 0.953 (inactive); in test [7] it was 0.264 (inactive). Moreover, the z-score in test [8] was 0.526; in test [11], -1.47; in [12], 0.881 (inactive). The composite z-score in test [4] is 0.633 (inactive); in test [9], -0.135; in test [10], -0.217 (inactive); in the test on XIP peptide (Xip251-270), 0.221.
Consider `O=C1OCC=C[C@H]2OC34C=CCN(Cc5ccccc5)C(=O)[C@H]3N(CCCCCO)C(=O)[C@@H]4[C@@H]12` (some centres undefined), for which the z-score in test [1] was -0.399; in test [2], -0.693 (inactive); in [3], 0.238 (inactive); in test [5], -0.512 (inactive); in test [6], 1.77 (inactive); in [7], 1.22 (inactive). The z-score in [8] is 0.58; in [11], -1.99; in test [12], -3.21 (inactive); in [13], 0.729 (inactive); in [14] it was 0.0912 (inactive). The composite z-score is -0.0022 (inactive) in test [4], 0.101 in test [9], 0.211 (inactive) in [10] and -0.85 in the test on XIP peptide (Xip251-270).
With `COCCOC(=O)N1C(=O)[C@@]2(c3ccccc31)[C@H](C(=O)N1CCc3cc(OC)c(OC)cc3C1)[C@H]1C(=O)O[C@H](c3ccccc3)[C@H](c3ccccc3)N1[C@@H]2c1ccccc1OCCO`, the z-score in [1] is 0.223; in [2] it was 1.03 (inactive); in test [3] it was -0.517 (inactive); in [5] it was -0.446 (inactive); in [6] it was 0.659 (inactive); in [7], 1.31 (inactive). The z-score in test [8] is 0.673; in test [11], -1.9; in test [12] it was -0.573 (inactive); in test [13], -0.0955 (inactive); in test [14], -0.08 (inactive). The composite z-score in [4] was -1.85 (inactive); in test [9], -0.042; in [10], 0.227 (inactive); in the test with XIP peptide (Xip251-270) it was 0.741.
Turning to `CC(C)(C)OC(=O)CC[C@@]1(C(=O)NCc2ccccc2)N=C(c2ccc(OCCCO)cc2)O[C@@H]1c1ccccc1`, the z-score in [1] was -0.956; in test [2], -0.454 (inactive); in test [3], -1.49 (inactive); in test [5] it was -0.801 (inactive); in test [6] it was 2.23 (inactive); in [7], 1.5 (inactive). In addition, the z-score is -1.76 in test [8]; -2.25 in test [11]; -5.51 (inactive) in [12]; -1.17 (inactive) in [13]; -1.29 (inactive) in test [14]. Further, the composite z-score in test [4] was -0.362 (inactive); in test [9] it was 0.174; in test [10], 1.59 (inactive); in the test with XIP peptide (Xip251-270), 0.93.
As to `C=CCc1cccc([C@@H]2[C@@H](C)CC[C@H]3C(=O)N4[C@H](c5cccc(CC=C)c5)[C@@H](C)CC[C@H]4C(=O)N23)c1`, the z-score was 2.52 in test [1]; -1.2 (inactive) in test [2]; 0.778 (inactive) in test [3]; 1.1 (inactive) in [5]; 0.55 (inactive) in test [6]; -0.184 (inactive) in [7]. In addition, the values for the z-score in test [8], in [11] and in test [12] were -1.11, -0.729 and -3.9 (inactive), respectively. Besides, the composite z-score in test [4] was -1.76 (inactive); in test [9], -0.187; in test [10], 0.718 (inactive); in the test on XIP peptide (Xip251-270), 0.336.

These data come from PubChem BioAssay.
